# Only some compounds are listed: those with a hit (about 4% of all), similar ones and a draw of the others.
# Mtb betalactam = beta-lactam sensitization of Mtb H37Rv, H37Rv. M. tuberculosis H37Rv growth with meropenem, percent inhibition. 0.27% of 330,000 active. inhibition, % at 25 µM. AID 434955, 2010;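 also: growth measured after seven days incubation then overnight dye step; 0% = bacteria only wells and 100% = bacteria with antibiotic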
# Rv3671c inh = Rv3671c serine protease inhibitors, primary screen, biochemical, fluorescence polarization, M. tuberculosis H37Rv; P9WHR9; inhibition, % at 5.96 µM; 0.048% of 320,000 active; AID 2606, 2010; in the data active = inhibition above about 38%;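 also: extracellular domain of Rv3671c used as enzyme; 0% = enzyme with DMSO and 100% = no enzyme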
# GDH-TPI counter-1 = GDH-TPI coupling enzyme inhibitors, primary screen, artefact control for M. tuberculosis FBA inhibitor project, biochemical, absorbance, full deck | 1.2% of 360,000 active | GDH-TPI coupled enzyme counterscreen, NADH absorbance | inhibition, % at 4.8 µM; in the data active = inhibition above about 30%;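 also: 0% = DMSO wells and 100% = wells lacking the enzyme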
# RecA intein inh = Mtb RecA intein splicing inhibitors, primary screen, biochemical, fluorescence, HTS | cell-free RecA intein splicing | Protein RecA (Mycobacterium tuberculosis (strain ATCC 25618 / H37Rv)), P9WHJ3 | 0.75% of 290,000 active | inhibition, % (no concentration beside the values); in the data active = inhibition above about 30%; inconclusive = no clear call, values can overlap the other calls;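 also: 0% = vehicle wells and 100% = reference inhibitor control wells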
# UGM FP inh = M. tuberculosis UGM enzyme inhibitors, primary screen, biochemical, fluorescence polarization, single point | UDP-galactopyranose mutase (Mycobacterium tuberculosis (strain ATCC 25618 / H37Rv)), … | purified UGM, fluorescence polarization probe displacement | inhibition, % at 10 µM | 0.06% of 320,000 active | AID 504406, 2011; in the data active = inhibition above about 10%, passing the limit was not always enough; inconclusive = no clear call, values can overlap the other calls
# Target sequence (P9WIQ1 whole entry, looked up): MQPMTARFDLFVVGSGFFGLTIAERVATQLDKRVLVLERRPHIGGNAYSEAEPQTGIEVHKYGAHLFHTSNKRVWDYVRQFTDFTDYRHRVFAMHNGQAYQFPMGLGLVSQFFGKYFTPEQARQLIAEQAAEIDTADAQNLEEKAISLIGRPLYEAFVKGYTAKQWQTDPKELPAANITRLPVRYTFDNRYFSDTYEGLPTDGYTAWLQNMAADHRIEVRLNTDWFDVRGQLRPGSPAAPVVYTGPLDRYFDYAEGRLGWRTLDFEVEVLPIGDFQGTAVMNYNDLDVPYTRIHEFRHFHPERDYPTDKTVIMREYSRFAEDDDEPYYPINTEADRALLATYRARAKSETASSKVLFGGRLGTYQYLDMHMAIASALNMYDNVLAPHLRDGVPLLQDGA
# Mtb FBA inh = Mtb FBA enzyme inhibitors, primary screen, biochemical, fluorescence, strain H37Rv; Fructose-bisphosphate aldolase (Mycobacterium tuberculosis (strain ATCC 25618 / H37Rv)), …; purified M. tuberculosis FBA, fluorescence read-out; inhibition, % at 1 µM; 2.3% of 360,000 active; AID 588726, 2011; in the data active = inhibition above about 27%;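 also: 0% = vehicle and 100% = reference inhibitor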
# Mtb FBA confirm = M. tuberculosis aldolase blockers, biochemical, fluorescence, strain H37Rv, confirmation; shares compounds with Mtb FBA inh; purified M. tuberculosis FBA, fluorescence read-out; inhibition, % at 1 µM; 78% of 5,600 active; in the data active = inhibition above about 27%;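 also: 0% = vehicle wells and 100% = reference inhibitor wells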
# GDH-TPI counter-2 = GDH-TPI coupling enzyme inhibitors, artefact control for M. tuberculosis FBA inhibitor project, biochemical, fluorescence, high throughput; inhibition, % at 1 µM; 81% of 5,600 active; GDH-TPI coupled enzyme counterscreen; shares compounds with Mtb FBA inh; in the data active = inhibition above about 10%
# GDH-TPI dose = GDH-TPI coupling enzyme inhibitors, dose response, artefact control for M. tuberculosis FBA inhibitor project, biochemical, fluorescence, IC50; 79% of 170 active; GDH-TPI coupled enzyme assay, artifact counterscreen; shares compounds with Mtb FBA inh; IC50, µM
# The depositor's hits bear a star; ? = inconclusive; nt = no result shown; + = active, no number. Unless noted, no rule for the calls is given here.
SMILES,Mtb betalactam,Rv3671c inh,GDH-TPI counter-1,RecA intein inh,UGM FP inh,Mtb FBA inh,Mtb FBA confirm,GDH-TPI counter-2,others
COc1cc(OC)cc(C(=O)N2CCC(C(=O)NCCc3ccccc3)CC2)c1,1,14,0,nt,3,1,nt,nt,
CCN(C(=O)c1c(C)cc(=O)oc1C)c1ccc2c(c1)OCO2,3,6,9,3,-1,0,nt,nt,
C=CCn1cc(-c2ccccc2)cc(C#N)c1=O,-5,4,3,4,-3,73*,-4,-3,
Cc1ccc(C(=O)NCCc2cccs2)cc1,4,1,13,0,-1,1,nt,nt,
CCc1cc(CNC(=O)C2CCC(=O)N(Cc3cccc(F)c3)C2)on1 (centres undefined),6,9,-6,0,3,-3,nt,nt,
Cc1cccn2c(=O)c3cc(C(=O)NCCCn4ccnc4)n(C)c3nc12,-2,-7,12,-22,0,59*,77*,53*,
CCc1nc2c(OCc3ccc(F)c(F)c3)cccn2c1N(C)C(=O)c1cccs1,nt,nt,3,nt,nt,0,nt,nt,
O=c1c2ccccc2n(CC(O)CN2CCOCC2)c2ccccc12 (centres undefined),-12,-4,7,-137,5,33*,5,-1,
CC1CC(C)CN(c2oc(-c3ccco3)nc2C#N)C1 (centres undefined),0,0,19,-3,nt,91*,6,4,
COc1ccc2[nH]c3c(c2c1)CCNC3=O,-3,9,2,-2,-3,88*,44*,36*,
Cc1ccc2nc(-c3ccc(N4C(=N)SC5CS(=O)(=O)CC54)cc3)sc2c1 (centres undefined),4,-4,20,-1,-1,48*,80*,66*,
O=C(COc1cc2oc(=O)c3c(c2cc1Cl)CCCC3)N1C[C@H]2C[C@@H](C1)c1cccc(=O)n1C2,-9,2,21,-3,-1,35*,122*,87*,
O=C1CC(C(=O)Nc2ccc(O)c(C(=O)O)c2)C(c2ccccc2)O1 (centres undefined),5,2,8,0,-1,59*,143*,165*,
Cc1[nH]nc2c1C(c1ccc(O)cc1)C1=C(CC(C)(C)CC1=O)N2 (centres undefined),-10,2,24,2,1,7,nt,nt,
Cc1ccc(/C=C2/SC(=S)N(CCCC(=O)Nc3ccc(O)cc3)C2=O)cc1,nt,nt,9,13,nt,1,nt,nt,
Cc1cc(/C=N/NC(=O)Cn2c3ccccc3c(=O)c3ccccc32)c(C)n1-c1ccccc1,-1,-19,9,-77,-2,66*,+,+,
CN(C)CCCNc1nc(-c2ccccc2)c2c(c1C#N)CC(C)(C)OC2,-5,4,9,-3,2,45*,107*,85*,
CC(=O)c1ccc(NC(=O)C(C)OC(=O)c2ccc(Br)o2)cc1 (centres undefined),-3,-5,7,nt,0,0,nt,nt,
COc1ccc(S(=O)(=O)NC(=O)C2(C)CCN2C(=O)C(C)(C)c2ccccc2)cc1 (centres undefined),nt,nt,4,nt,nt,-2,nt,nt,
CC(C)(O)c1cc2ccc(C#Cc3ccsc3)cc2c(=O)o1,71,-18,9,nt,1,50*,32*,31*,
Fc1ccc(-c2nc3ccccc3[nH]2)cc1,2,-5,14,0,0,8,nt,nt,
COc1ccccc1CC(=O)Nc1ccc2c(C)cc(=O)oc2c1,4,-6,22,-6,-1,37*,101*,82*,
N#Cc1cc(-c2ccccc2)oc1/N=C/c1ccccc1O,6,6,10,-5,3,59*,45*,29*,
